A selection: hits, their analogues and other compounds. The true share with any hit is near 19%.
DT40 TDP1 no CPT: qHTS for Inhibitors of human tyrosyl-DNA phosphodiesterase 1 (TDP1): qHTS in cells in absence of CPT; AID 686978, 2013; DT40 Tdp1-/- hTDP1 cells, no CPT, ATP luminescence, 48 h; 420,000 tested, 15% active; Potency, µM (series often up to 46.2 µM), without a hit: top-dose activity change, negative = growth inhibition, actives largely listed as inhibitors; further: potency means the concentration at half of the fitted maximal effect; nearly all actives have a fitted effect of over 55% in size
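Stably hTDP1-transfected Tdp1-null chicken DT40 cells were treated with library compounds minus camptothecin and grown for at least 48 hr at 37 °C, after which cellular ATP was quantified by luminescence.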
HT1080 IDH1KD tx: HT-1080 IDH1 knockdown cell toxicity (counter line); HT-1080 IDH1 knockdown viability, ATP luminescence, 48 h; Potency, µM (highest dose often 46.1 µM), without a hit: at the top dose activity, negative = toxicity, hits mostly cytotoxic; 360,000 tested, 2% active; AID 686971;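 further: potency means the concentration at half of the fitted maximal effect; 0% = DMSO wells and -100% = cell-free medium wells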
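In this qHTS, HT-1080 cells depleted of IDH1 are exposed for 48 h at 37 °C to compound titrations. Toxicity is scored from CellTiter-Glo luminescence, with DMSO as full viability and medium alone as none.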
IL1B secr inh: blocks inflammasome-driven IL-1 beta release; THP-1 LPS/ATP IL-1B secretion, AlphaLISA, 16 h; active compounds read low; activity change, % at 57.5 µM; 360,000 tested, 4.7% active; in the data active means activity change below about -50%; inconclusive means mostly about -30% to -49%
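THP-1 cells pretreated 1 hr with compounds (up to 57.5 uM final), then stimulated with LPS (250 ng/mL final) plus ATP (1.25 mM final); secreted IL-1B measured by AlphaLISA after 16 hr, decreased signal indicating inhibition.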
ELG1 DNA repair: blocks ELG1-dependent DNA repair in HEK293T cells; 330,000 tested, 2.3% active; Potency, µM (doses to about 46.1 µM), for inactives: top-dose activity change, negative = inhibition, actives largely listed as inhibitors; AID 504467; HEK293T ELG1-luciferase reporter, luminescence, 16 h; DNA damage induced by 5-fluorouridine; further: potency means the concentration at half of the fitted maximal effect; nearly all actives have a fitted effect of over 55% in size
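Luminescence from the luciferase reporter, measured 30 min after ONE-Glo reagent at room temperature, was the read-out. Beforehand, 2,000 cells per well were exposed for 16 hr at 37 °C to 5-fluorouridine together with compound or vehicle.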
HT1080-NT tox: kills 2HG-producing HT-1080-NT fibrosarcoma cells; HT-1080-NT fibrosarcoma viability, CellTiter-Glo ATP luminescence, 48 h; Potency, µM (series often up to 46.1 µM), for the others: top-dose activity, negative = less viability, most hits filed as cytotoxic; 360,000 tested, 1.6% active; AID 686970;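 further: NT is the 2HG producing partner of a matched IDH1 knockdown line; potency means the concentration at half of the fitted maximal effect; 0% = DMSO-treated cells and -100% = media-only wells without cells; nearly all actives have a fitted effect of over 55% in size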
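Fibrosarcoma NT cells, 750 per well in 5% FBS RPMI, were exposed to compound for 48 hours. Viability: CellTiter-Glo luminescence.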
DT40 TDP1 CPT: DT40-hTDP1 cell growth loss with CPT; chicken DT40 Tdp1-/-;hTDP1 cells + 20 nM CPT, ATP luminescence, 48 h; Potency, µM (doses to about 46.2 µM), without a hit: at the highest dose activity change, negative = growth inhibition, most hits filed as inhibitors; 420,000 tested, 12% active; further: potency means the concentration at half of the fitted maximal effect; nearly all actives have a fitted effect of over 55% in size
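Cell growth measured by CellTiter-Glo luminescence after a minimum 48 h, 37 C compound exposure with 20 nM CPT in Tdp1-knockout DT40 cells stably expressing hTDP1, seeded 400/well; qHTS titration format.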
The depositor's hits bear a star; ? = inconclusive; . = no result given; [ ] = another dose, or the depositor's remark. Unless noted, the call rests on the fitted dose curve; in most records, active means well fitted curve in the direction sought with a large enough effect; inconclusive means small, poorly fitted or top-dose-only effect, or another doubt; inactive means no such curve, though single readings can be large; an effect the other way counts as inactive or inconclusive. Unless noted, on the % scale 0 is the no-effect control and ±100 the full control effect.

SMILES	DT40 TDP1 no CPT	HT1080 IDH1KD tx	IL1B secr inh	ELG1 DNA repair	HT1080-NT tox	DT40 TDP1 CPT
CC(=O)Nc1ccc(-c2csc(Nc3ncccn3)n2)cc1	2%	-5%	0	?	-6%	-6%
CCOC(=O)c1ccc(NC(=O)CC2COc3ccccc3O2)cc1 (stereo unspecified)	1µM*	-2%	3	-12%	-8%	3%
CN(C)c1ccc(CNC(=O)C2CCN(S(=O)(=O)c3cn(C)cn3)CC2)cc1	-23%	.	.	.	.	1%
CCS(=O)(=O)c1ccc(O)c(NC(=O)Nc2ccccc2)c1	-17%	-4%	12	14%	-4%	-6%
CCOc1cc(NC(=S)NC)c(OCC)cc1NC(=O)c1ccc(OC)cc1	?	22%	3	9%	11%	-14%
O=C(c1ccccc1)N1CCC(c2nc(-c3ccc(S(=O)(=O)N4CCOCC4)cc3)no2)CC1	?	-12%	-15	2%	-2%	?
CCCCCCCCCCCCCCCC(=O)O[C@H](CC(=O)O)C[N+](C)(C)C	30µM*	.	.	.	.	?
COC(=O)N/N=C/c1cc(N=Nc2ccccc2Cl)ccc1O	?	-22%	?	?	-15%	?
CCc1cccc(NC(=O)NC(=O)Cn2nnc(C(=O)OC)c2C(=O)OC)c1	-18%	4%	?	-4%	11%	-8%
O=C(c1ccccc1)N1CCN(Cc2c[nH]c3ccccc23)CC1	?	-1%	-83*	?	3%	?
COc1ccc(CCNC(=O)c2cc3c(=O)n4ccccc4nc3n(CC3CCCO3)c2=N)cc1 (stereo unspecified)	26µM*	4%	-10	.	2%	21µM*
CCN(CC)C(=S)S	?	.	.	.	.	24µM*
COc1cc(NC(=O)C(CC(C)C)N2Cc3ccccc3C2=O)cc(OC)c1 (stereo unspecified)	?	.	.	.	.	-15%
Cc1ccc(S(=O)(=O)ON2C(=O)c3cccc4cccc(c34)C2=O)cc1	16µM*	0%	35	11%	-8%	?
O=C(Nc1cccc(NC(=O)c2ccc(Br)o2)c1)c1ccccc1	?	-22%	?	-17%	-14%	?
Cc1ccc(-c2nnn(CC(=O)N(Cc3cccs3)C(C(=O)NC3CCCCC3)c3ccco3)n2)o1 (stereo unspecified)	23µM*	0%	73	?	-2%	26µM*
CC(C)c1ccc(NC(=O)N2CCc3nc(NCc4cccc(Oc5ccccc5)c4)ncc3C2)cc1	16µM*	?	0	.	?	?
Cc1cccc(Nc2nnc(-n3nc(C)cc3C)c3ccccc23)c1	-3%	.	.	.	.	-23%
COc1ccc(/C=C2\CCc3ccccc3C2=O)cc1Cn1nc(C)cc1C	?	?	-51*	-24%	?	?
CCC(C)Nc1nc2c(c(=O)[nH]c(=O)n2C)n1CCOc1ccccc1 (stereo unspecified)	?	-11%	0	-15%	-15%	21µM*
CC1CCCN(Cc2cccc(Oc3ccccc3)c2)C1 (stereo unspecified)	-2%	7%	-6	-1%	8%	-16%
CC(C)C(=O)NC1CC(=O)N(c2ccc3c(c2)OCCO3)C1 (stereo unspecified)	-5%	.	.	.	.	-10%
COc1ccc(-c2nc(/C=C3\C(C)=Nc4ccccc43)c(O)o2)cc1	12µM*	14%	36	15%	-2%	6.5µM*
COC(=O)c1ccc(-c2sc3nc(N4CCOCC4)c4c(c3c2N)CCCC4)o1	26µM*	1%	-9	?	-1%	18µM*
Nc1ccc(/C=C/c2nc3ccccc3s2)cc1	13µM*	.	.	.	.	11µM*
SMILES	DT40 TDP1 no CPT	HT1080 IDH1KD tx	IL1B secr inh	ELG1 DNA repair	HT1080-NT tox	DT40 TDP1 CPT
CCc1cc2ccccc2nc1SCC(=O)N1CCN(C(=O)c2ccco2)CC1	?	9%	?	-24%	6%	?
CC(C)c1nnc(NC(=O)CCS(=O)(=O)Cc2ccccc2)s1	-19%	20%	5	1%	2%	-20%
Cc1ccc(C)c(C(=O)CN2C(=O)c3ccccc3S2(=O)=O)c1	-2%	9%	14	?	-3%	-1%
COc1cc(/C=N/N(C)c2ccccc2)ccc1O	-6%	?	?	?	-27%	-29%
S=c1[nH]c2ccccc2n1CCc1ccncc1	?	1%	-61*	.	3%	-18%
CN(C)S(=O)(=O)c1ccc2c(c1)nc(CCC(=O)NCC(=O)Nc1ccc(F)c(F)c1F)n2C	?	-3%	44	.	-16%	-3%
O=C(c1cccc(F)c1)N1CCC2(CC1)CN(c1ccccc1)C2	16µM*	.	.	.	.	7.3µM*
CN1CCN(Cc2cccc(Oc3ccccc3)c2)CC1	?	0%[9.24 µM]	-53*	4%	12%	-14%
O=C(O)c1ccn(CSc2cc(Cl)ccc2Cl)n1	?	11%	3	15%	4%	-19%
CCC(C)CNC(=O)c1cccc(OC2CCN(CC(C)(C)C)CC2)c1 (stereo unspecified)	29µM*	11%	-29	.	7%	?
O=C(c1ccc(CNS(=O)(=O)c2ccc(F)cc2)cc1)N1CCCCCC1	15µM*	3%	20	.	3%	?
CC(=O)Cc1nsc(NC(=O)c2cccc(F)c2)n1	?	7%	-2	?	0%	-25%
O=C(O)c1cccc(Cn2c(Cl)c(/C=N/NC(=O)c3ccccc3Cl)sc2=O)c1	-4%	0%	7	10%	9%	10%
CC(C)n1nc(C(=O)Nc2nc3ccccc3[nH]2)c2ccccc2c1=O	15µM*	-2%	-53*	?	-19%	?
C(=C\c1ccccc1)/CN1CCN(C(c2ccccc2)c2nnnn2C2CCCCC2)CC1 (stereo unspecified)	13µM*	7%	-29	.	21%	?

High-throughput results: PubChem BioAssay, National Center for Advancing Translational Sciences (NCATS)
